The subject of the assay is MILI (PIWIL2) piRISC loaded with L1MC piRNA (26 nt). The assay is described as follows: pre-steady-state target cleavage rate (min^-1); guide: L1MC piRNA 5'p-UAACUAAAUACUAUGCAAGCUGUAGG; MIWI and MILI are mouse PIWI proteins and EfPiwi is from a freshwater sponge; tags in brackets are library labels; higher = faster piRNA-guided slicing of the target. Summed up: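 Three pooled Cleave-'n-Seq trials supplied the data, with k3 capped at 0.0001 min^-1. In each, […] transcribed, DNA-blocked target RNA library and 1 nM active affinity-purified piRISC with one synthetic guide reacted in HEPES–potassium acetate buffer at 33 °C for 0–8 or 0–960 min, with or without 500 nM GTSF1 partner protein. Uncleaved targets were sequenced and normalised to depth and to weakly complementary targets. A burst-and-steady-state fit provided the pre-steady-state cleavage rate.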

The mark [1] stands for this setting: auxiliary factor: 500 nM mouse GTSF1.
The mark [2] stands for this setting: auxiliary factor: none (no GTSF1).

± gives the standard deviation.
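Note: 1 nM active piRISC with 0.1 nM target library at 33 °C single turnover.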

Regarding UCCUGGAUGUCGUUUCAUAGUAUUUAGUUA, the “pre-steady-state target cleavage rate” value under setting [1] stood at 0.0434 ± 0.0083 and the “pre-steady-state target cleavage rate” value under setting [2] was found to be 0.00464 ± 0.0023.
UCCUGGAUGUCGUUGCAUAGUAUAUUAGUUA: the “pre-steady-state target cleavage rate” value under setting [1] was 0.121 ± 0.023 and the “pre-steady-state target cleavage rate” value under setting [2] is 0.00754 ± 0.0028.
As for UCCUGGAUGAGCUAGGAUAGUAUUUAGUUA, the “pre-steady-state target cleavage rate” value reads like this: under setting [1], 0.131 ± 0.021; under setting [2], 0.00494 ± 0.0027.
For UCCUGGAUCAGCUUGCAAAGUAUAUAGUUA, in that order: 0.104 ± 0.012 and 0.00771 ± 0.0027.
For UCCUGGAUGUGCAUGCAUAGUUUUUAGUUA, in that order: 0.01 ± 0.0069 and 0.00641 ± 0.003.
For UCCUGGUACAGCUAGGAUAGUAUUUAGUUA, in that order: 0.191 ± 0.026 and 0.00723 ± 0.0022.
For the sequence UCCUGGAUGAGCUUGCAUAGUUAUUUAGUUA, the “pre-steady-state target cleavage rate” value is, setting by setting: under setting [1], 0.0115 ± 0.0045; under setting [2], 0.00489 ± 0.0022.
For UCCUGGAUGUCCUUGGAUAGUUUUUAGUUA, in that order: 0.0144 ± 0.0045 and 0.00344 ± 0.0027.
The corresponding values for UCCUGGUUGUGCUUGCAUAGUAUUUAGUAA are 0.0938 ± 0.02 and 0.00427 ± 0.0031.
For UCCUGGAUGUCGUUGCAUAGUAUAUAGUUA, in that order: 0.155 ± 0.028 and 0.00761 ± 0.0026.
UCCUGGUACAGCUACCAUAGUAUUUAGUAA: the “pre-steady-state target cleavage rate” value is, setting by setting: under setting [1], 0.28 ± 0.04; under setting [2], 0.00528 ± 0.0023.

The values above are taken from the supplement of paper PMC10338343.
